# From PubChem BioAssay (EPA / NIEHS)
# Records with an inconclusive call do not appear. The source made the active and inactive calls. Rule for the calls: active = hit-call score of the fitted dose curve at least 0.9, where 1 is the maximum; inconclusive = response in the unintended direction; inactive = score below 0.9. Peptide text beside a SMILES is read from it.
# Experiment: ACEA_AR_antagonist_AUC_viability: ACEA Biosciences xCELLigence Real-Time Cell Analysis on Androgen Receptor Antagonism for Viability (AID 2283776);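 note: area under impedance growth curve at 80 h after dosing as viability; hits lower the growth signal relative to DMSO meaning cytotoxicity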
# Method in brief: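 22Rv1 human prostate cancer cells were seeded on electrode plates, monitored overnight, then exposed to eight 1:4 dilutions from 100 uM final. Impedance-based growth kinetics at 80 h gave an AUC viability endpoint normalized to DMSO.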
SMILES,outcome,AC50
COC(=O)[C@H](Cc1ccccc1)NC(=O)[C@@H](N)CC(=O)O (H-Asp-Phe-OMe),inactive,–
O=C(O)CC(C(=O)O)S(=O)(=O)O (configuration not stated),inactive,–
CCCCCCCO,inactive,–
CC(=O)OCc1ccccc1,inactive,–
CCOC(=O)C1=NOC(c2ccccc2)(c2ccccc2)C1,inactive,–
C=C1C[C@H]2[C@@H]3C=C(C)C4=CC(=O)CC[C@]4(C)[C@H]3CC[C@]2(C)[C@@]1(OC(C)=O)C(C)=O,inactive,–
COc1cc(O)c(C(=O)c2ccccc2)cc1S(=O)(=O)O,inactive,–
O=C(O)c1ccc2c(c1)C(=O)OC2=O,inactive,–
CCC1COC(=O)O1 (configuration not stated),inactive,–
Cc1ccc(C)c(OCCCC(C)(C)C(=O)O)c1,inactive,–
CCCCCCCCC(CO)CCCCCC (configuration not stated),inactive,–
CCCCCCCCCC(C)=O,inactive,–
CO[Si](C)(C)OC,inactive,–
CCCCCCC=O,inactive,–
CCCCNS(=O)(=O)c1ccccc1,inactive,–
CCCCOCCOC(=O)COc1ccc(Cl)cc1Cl,inactive,–

SMILES,outcome,AC50
CCOC(=O)c1ccc(C)cc1,inactive,–
CCC(C)(O)CCCC(C)C (configuration not stated),inactive,–
CC(C)(C)N,inactive,–
CCCCCCOC(=O)CCCCC(=O)OCCCCCC,inactive,–
CC(C)=CCCC(C)=CC#N,inactive,–
CCCCCCO,inactive,–
CCc1cccc(C)c1N,inactive,–
CC(=O)OC1CCCCC1C(C)(C)C (configuration not stated),inactive,–
CCCCCC[C@@H](O)C/C=C\CCCCCCCC(=O)OCC(O)CO (some centres not stated),inactive,–
CC(C)(C)C1CCC(=O)CC1,inactive,–
CCCCCC(=O)OCC,inactive,–
CCCCCCCCCCCC(=O)N(C)CC(=O)O,inactive,–
CCCCC(=O)O,inactive,–
Oc1ccc(-c2ccccc2)c(Cl)c1,–,0.598 µM (active)
CCCCc1ccc(Cl)cc1,inactive,–
O=C(Nc1ccccc1)c1cc(Cl)ccc1O,–,16.6 µM (active)
